Active and inactive are the calls of the source.

The test system of assay [1] is PRMT1 (protein arginine N-methyltransferase 1). Description: PRMT1 binders on small-molecule microarrays, primary screen, biochemical, small-molecule microarray, 635 nm fluorescence (AID 1088).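 Note: binding of Prmt1 protein to compounds spotted on small-molecule microarray slides.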 Particulars: small-molecule microarray binding, higher = more signal.
A short description of assay [2]: yeast growth modulation, basal conditions, primary screen, YJM789 clinical isolate, OD600, 24 h (AID 1089).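 Note: growth of clinical yeast isolate S. cerevisiae YJM 789 seeded 1000 cells per well; test concentration not given here.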 Particulars: S. cerevisiae YJM789 growth, higher = more signal, called active from +8 up or from −8 down.
Assay [3] can be described thus: fission yeast growth modulation, primary screen, strain 972, OD600, 24 h, no modulator (AID 1090).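 Note: basal condition with compound alone and no growth modifier present; test concentration not given here.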 The settings on record: S. pombe 972 growth, higher = more signal, called active from +8 up or from −8 down.
The nature of assay [4]: S. cerevisiae growth modulation with rapamycin, primary screen, strain BY4716, OD600, 96 h (AID 1091). Note: test concentration not given here. The settings on record: higher = more signal, called active from +8 up or from −8 down.
The target of assay [5] is Torsin-1A-interacting protein 2 (Homo sapiens) (UniProt Q8NFQ8). Description: LULL1 binders on small-molecule microarray, primary screen, cell lysate, human LULL1 lysate, 635/667 nm fluorescence (AID 1092).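 Note: probe is lysate of COS7 cells overexpressing human LULL1; score merges per-feature 667 nm fluorescence with signal-to-noise.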 The settings on record: hLULL1 lysate binding, 635 nm fluorescence, higher = more signal.
The nature of assay [6]: E. coli growth modulation, two-sided OD650, primary screen, E. coli filamentation project, strain DRC41, 24 h (AID 1093).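 Note: MC1000 strain lacking acrAB efflux and sulA so SOS filamentation is blocked; test concentration not given here.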 Particulars: OD650, 24 h, higher = more signal, called active from +8 up or from −8 down.
Assay [7] is described as follows: small-molecule microarray binders of probe aLefty2, primary screen, biochemical, biotinylated probe, 635/667 nm fluorescence (AID 1094).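 Note: score merges spot fluorescence near 667 nm with spot signal-to-noise ratio.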 Particulars: higher = more signal.
For assay [8], the system named is Noggin (protein binding on small-molecule microarray). As to the kind of experiment: Noggin binders on small-molecule microarray, primary screen, biochemical, 635/667 nm fluorescence (AID 1095).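 Note: score merges 667 nm feature fluorescence with signal to noise over triplicate slides.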 Particulars: 635 nm fluorescence, higher = more signal.
Assay [9] concerns the target Neurogenic locus notch homolog protein 3 (Homo sapiens) (UniProt Q9UM47). Description: NOTCH3 binders on small-molecule microarray, primary screen, biochemical, 635/667 nm fluorescence (AID 1096). The settings on record: NOTCH3 binding, 635 nm fluorescence, higher = more signal.
Assay [10] in a line: small-molecule microarray binders of probe aEGFR, primary screen, biochemical, biotinylated probe, 635/667 nm fluorescence (AID 1097).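 Note: probe is a biotinylated anti-EGFR antibody binding compounds printed on slides; score combines fluorescence near 667 nm and signal to noise of each spot.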 The settings on record: higher = more signal.
Assay [11] concerns Plasmodium falciparum Sir2 (PF13_0152, Sir2A). Description: pfSir2 binders on small-molecule microarrays, primary screen, biochemical, small-molecule microarray, 635 nm fluorescence (AID 1098).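 Note: score merges spot fluorescence intensity with its signal-to-noise ratio.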 Particulars: small-molecule microarray binding, fluorescence 635 nm; higher = more signal.
Assay [12] can be described thus: small-molecule microarray binders of probe aDKK1, primary screen, biochemical, biotinylated probe, 635/667 nm fluorescence (AID 1099).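 Note: score merges 667nm spot fluorescence with signal to noise across triplicate slides; reference of the scale not given here.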 The settings on record: higher = more signal.
A short description of assay [13]: small-molecule microarray binders of probe aCHRDL2, primary screen, biochemical, biotinylated probe, 635/667 nm fluorescence (AID 1100). The settings on record: higher = more signal.
A short description of assay [14]: splicing luciferase reporter signal modulators, primary screen, spliceosome inhibition project, cell-based, HEK293, splice +/- reporter (AID 1101).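 Note: HEK293 cells carrying a splicing-competent luciferase reporter gene; test concentration not given here.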 The settings on record: luminescence, 24 h, higher = more signal, called active from +8 up or from −8 down.
Assay [15] addresses Fibroblast growth factor 10 (Homo sapiens) (UniProt O15520). As to the kind of experiment: FGF10 binders on small-molecule microarrays, primary screen, biochemical, small-molecule microarray, 635 nm fluorescence (AID 1102). Particulars: FGF10 binding, fluorescence 635 nm, higher = more signal.
In assay [16] the test system is glycogen synthase kinase-3 (GSK3A per assay name; protocol says GSK3B). Description: GSK3 binders on small-molecule microarrays, primary screen, biochemical, small-molecule microarray, 635 nm fluorescence, GSK3A (AID 1103). Note: the record names both GSK3A and GSK3B. The settings on record: small-molecule microarray binding, fluorescence 635 nm; higher = more signal.
Assay [17] deals with Epidermal growth factor receptor (Homo sapiens) (UniProt P00533). As to the kind of experiment: EGFR binders on small-molecule microarrays, primary screen, biochemical, small-molecule microarray, 635 nm fluorescence (AID 1104).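 Note: score merges 667 nm emission intensity with spot signal to noise over triplicate slides.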 The settings on record: EGFR binding, higher = more signal.
Assay [18] has as its target Follistatin-related protein 3 (Homo sapiens) (UniProt O95633). As to the kind of experiment: FSTL3 binders on small-molecule microarrays, primary screen, biochemical, small-molecule microarray, 635 nm fluorescence (AID 1105).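 Note: score merges emission near 667 nm and signal to noise per printed spot across three slides.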 The settings on record: FSTL3 binding, higher = more signal.
For assay [19], the target named is Dickkopf-related protein 1 (Homo sapiens) (UniProt O94907). Description: DKK1 binders on small-molecule microarrays, primary screen, biochemical, small-molecule microarray, 635 nm fluorescence scan (AID 1106).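 Note: score merges emission near 667 nm with signal to noise over three replicate slides.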 Particulars: DKK1 binding, higher = more signal.
Assay [20] deals with Inhibin beta A chain (activin A). Description: INHBA (activin A) binders on microarrays, primary screen, biochemical, small-molecule microarray, 635 nm fluorescence scan (AID 1107).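 Note: mouse activin A protein probed at 4.33 µg/mL on printed slides; score merges bound-protein fluorescence near 667 nm with spot signal-to-noise.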 Particulars: small-molecule microarray binding, higher = more signal.

Sequence of Torsin-1A-interacting protein 2 (Homo sapiens) (Q8NFQ8 whole entry, looked up): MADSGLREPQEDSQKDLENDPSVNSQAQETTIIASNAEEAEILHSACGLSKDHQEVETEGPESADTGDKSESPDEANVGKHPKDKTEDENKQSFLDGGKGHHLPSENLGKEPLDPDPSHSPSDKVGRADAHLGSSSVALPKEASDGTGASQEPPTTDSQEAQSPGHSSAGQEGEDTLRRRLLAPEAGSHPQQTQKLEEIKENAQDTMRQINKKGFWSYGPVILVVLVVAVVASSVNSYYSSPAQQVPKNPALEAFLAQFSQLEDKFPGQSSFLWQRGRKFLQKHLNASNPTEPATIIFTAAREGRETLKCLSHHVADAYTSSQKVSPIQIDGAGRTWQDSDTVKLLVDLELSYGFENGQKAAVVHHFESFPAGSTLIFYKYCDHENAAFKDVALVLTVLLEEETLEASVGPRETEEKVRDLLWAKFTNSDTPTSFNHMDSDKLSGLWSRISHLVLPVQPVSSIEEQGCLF
Sequence of Neurogenic locus notch homolog protein 3 (Homo sapiens) (Q9UM47 whole entry, looked up): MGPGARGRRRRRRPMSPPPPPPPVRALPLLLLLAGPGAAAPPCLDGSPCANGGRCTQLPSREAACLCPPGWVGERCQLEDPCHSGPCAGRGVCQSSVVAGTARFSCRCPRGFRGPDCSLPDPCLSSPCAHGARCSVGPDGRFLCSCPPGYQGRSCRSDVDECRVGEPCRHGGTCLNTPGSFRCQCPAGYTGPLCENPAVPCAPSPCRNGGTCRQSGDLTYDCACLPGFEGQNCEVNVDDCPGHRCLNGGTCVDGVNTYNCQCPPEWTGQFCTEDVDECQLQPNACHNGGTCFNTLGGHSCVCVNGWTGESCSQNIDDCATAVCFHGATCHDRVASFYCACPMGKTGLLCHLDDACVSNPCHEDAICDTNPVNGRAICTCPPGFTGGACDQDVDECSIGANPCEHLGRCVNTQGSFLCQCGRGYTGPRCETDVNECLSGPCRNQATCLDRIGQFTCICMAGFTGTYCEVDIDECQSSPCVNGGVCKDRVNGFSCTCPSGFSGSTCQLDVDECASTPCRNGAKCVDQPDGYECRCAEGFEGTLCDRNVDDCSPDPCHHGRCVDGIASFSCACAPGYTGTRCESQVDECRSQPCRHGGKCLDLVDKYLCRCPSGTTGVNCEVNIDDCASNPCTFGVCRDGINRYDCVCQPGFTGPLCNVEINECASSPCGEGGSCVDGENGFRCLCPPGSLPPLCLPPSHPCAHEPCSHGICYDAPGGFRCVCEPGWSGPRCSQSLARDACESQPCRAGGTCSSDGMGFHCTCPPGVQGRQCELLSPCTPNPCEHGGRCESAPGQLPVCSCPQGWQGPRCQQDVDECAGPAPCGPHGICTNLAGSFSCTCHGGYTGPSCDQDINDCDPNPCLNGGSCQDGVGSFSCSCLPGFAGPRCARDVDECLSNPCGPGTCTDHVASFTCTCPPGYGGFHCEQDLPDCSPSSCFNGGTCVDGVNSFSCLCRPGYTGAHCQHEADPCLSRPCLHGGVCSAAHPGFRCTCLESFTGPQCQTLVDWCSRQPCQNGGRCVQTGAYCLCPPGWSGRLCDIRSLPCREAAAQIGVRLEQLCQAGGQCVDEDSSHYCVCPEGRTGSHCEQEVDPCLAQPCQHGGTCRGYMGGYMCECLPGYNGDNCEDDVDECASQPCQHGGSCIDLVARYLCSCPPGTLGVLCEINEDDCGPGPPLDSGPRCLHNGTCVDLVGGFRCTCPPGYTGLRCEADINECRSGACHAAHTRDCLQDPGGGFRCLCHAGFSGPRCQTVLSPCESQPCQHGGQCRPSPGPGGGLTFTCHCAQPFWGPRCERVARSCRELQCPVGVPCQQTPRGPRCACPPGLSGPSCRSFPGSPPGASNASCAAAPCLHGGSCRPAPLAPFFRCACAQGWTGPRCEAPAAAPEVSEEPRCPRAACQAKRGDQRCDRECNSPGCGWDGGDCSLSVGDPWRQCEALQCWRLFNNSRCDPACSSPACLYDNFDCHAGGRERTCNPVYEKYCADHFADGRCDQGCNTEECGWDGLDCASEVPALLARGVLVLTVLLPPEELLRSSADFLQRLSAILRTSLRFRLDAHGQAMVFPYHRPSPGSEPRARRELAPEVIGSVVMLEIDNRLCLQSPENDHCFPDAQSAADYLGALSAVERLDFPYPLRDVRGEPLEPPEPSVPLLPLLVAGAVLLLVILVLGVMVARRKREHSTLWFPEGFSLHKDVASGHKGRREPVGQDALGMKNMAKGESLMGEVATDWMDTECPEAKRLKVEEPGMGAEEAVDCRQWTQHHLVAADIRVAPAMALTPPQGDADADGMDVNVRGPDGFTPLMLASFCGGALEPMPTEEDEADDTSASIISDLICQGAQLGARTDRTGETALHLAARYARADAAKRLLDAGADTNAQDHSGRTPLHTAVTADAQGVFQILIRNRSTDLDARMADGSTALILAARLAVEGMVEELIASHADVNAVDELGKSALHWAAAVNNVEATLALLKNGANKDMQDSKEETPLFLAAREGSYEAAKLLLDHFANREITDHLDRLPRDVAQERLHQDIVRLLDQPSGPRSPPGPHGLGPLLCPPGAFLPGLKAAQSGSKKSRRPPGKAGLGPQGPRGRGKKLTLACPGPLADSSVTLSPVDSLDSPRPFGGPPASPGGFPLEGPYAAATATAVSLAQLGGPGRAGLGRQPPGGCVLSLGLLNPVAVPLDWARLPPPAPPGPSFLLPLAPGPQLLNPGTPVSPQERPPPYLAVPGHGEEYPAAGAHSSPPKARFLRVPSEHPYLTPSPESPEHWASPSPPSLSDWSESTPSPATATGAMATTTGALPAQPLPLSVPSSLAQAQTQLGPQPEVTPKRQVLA
Sequence of Epidermal growth factor receptor (Homo sapiens) (P00533 whole entry, looked up): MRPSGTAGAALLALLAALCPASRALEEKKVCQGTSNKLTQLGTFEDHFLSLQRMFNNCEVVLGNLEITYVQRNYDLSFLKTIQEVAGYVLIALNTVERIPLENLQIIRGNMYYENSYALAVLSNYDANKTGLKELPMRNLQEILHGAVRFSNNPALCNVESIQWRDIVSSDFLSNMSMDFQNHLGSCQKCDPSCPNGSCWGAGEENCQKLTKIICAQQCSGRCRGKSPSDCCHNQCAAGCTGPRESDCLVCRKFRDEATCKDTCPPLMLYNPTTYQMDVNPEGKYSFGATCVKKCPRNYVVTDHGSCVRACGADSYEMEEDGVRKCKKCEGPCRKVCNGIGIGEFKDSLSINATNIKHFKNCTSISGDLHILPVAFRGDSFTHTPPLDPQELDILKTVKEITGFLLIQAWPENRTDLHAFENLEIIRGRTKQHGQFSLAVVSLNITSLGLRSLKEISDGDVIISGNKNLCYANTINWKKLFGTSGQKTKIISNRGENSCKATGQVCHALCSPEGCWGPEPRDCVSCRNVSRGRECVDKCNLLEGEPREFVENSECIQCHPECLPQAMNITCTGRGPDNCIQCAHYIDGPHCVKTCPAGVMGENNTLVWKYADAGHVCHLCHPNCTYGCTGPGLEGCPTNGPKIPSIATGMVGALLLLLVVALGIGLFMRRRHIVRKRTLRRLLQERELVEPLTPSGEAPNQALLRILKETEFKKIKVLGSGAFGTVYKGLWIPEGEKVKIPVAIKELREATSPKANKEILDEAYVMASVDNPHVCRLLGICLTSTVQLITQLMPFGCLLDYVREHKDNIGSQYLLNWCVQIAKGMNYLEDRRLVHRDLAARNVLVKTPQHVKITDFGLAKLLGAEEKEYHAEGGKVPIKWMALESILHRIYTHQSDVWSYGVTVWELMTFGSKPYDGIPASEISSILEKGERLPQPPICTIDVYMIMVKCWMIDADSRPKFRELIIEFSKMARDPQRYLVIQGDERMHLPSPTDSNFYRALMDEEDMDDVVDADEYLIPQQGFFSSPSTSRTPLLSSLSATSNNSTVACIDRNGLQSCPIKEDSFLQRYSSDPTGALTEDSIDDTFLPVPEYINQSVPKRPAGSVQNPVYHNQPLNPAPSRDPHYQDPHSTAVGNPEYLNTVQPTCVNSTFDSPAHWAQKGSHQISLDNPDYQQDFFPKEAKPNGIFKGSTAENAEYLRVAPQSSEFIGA
Sequence of Dickkopf-related protein 1 (Homo sapiens) (O94907 whole entry, looked up): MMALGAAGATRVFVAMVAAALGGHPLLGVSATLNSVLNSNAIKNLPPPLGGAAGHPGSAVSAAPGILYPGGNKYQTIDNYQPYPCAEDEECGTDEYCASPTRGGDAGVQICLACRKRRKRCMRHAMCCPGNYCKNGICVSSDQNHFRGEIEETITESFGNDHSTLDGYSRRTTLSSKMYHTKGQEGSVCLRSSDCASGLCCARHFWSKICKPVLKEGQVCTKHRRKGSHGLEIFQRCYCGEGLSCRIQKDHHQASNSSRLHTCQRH
Sequence of Fibroblast growth factor 10 (Homo sapiens) (O15520 whole entry, looked up): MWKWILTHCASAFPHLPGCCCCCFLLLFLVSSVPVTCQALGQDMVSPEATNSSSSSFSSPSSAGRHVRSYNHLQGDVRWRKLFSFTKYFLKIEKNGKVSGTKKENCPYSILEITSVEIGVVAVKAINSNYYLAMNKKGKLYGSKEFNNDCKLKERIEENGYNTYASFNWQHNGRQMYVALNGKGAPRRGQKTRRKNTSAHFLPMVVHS
Sequence of Follistatin-related protein 3 (Homo sapiens) (O95633 whole entry, looked up): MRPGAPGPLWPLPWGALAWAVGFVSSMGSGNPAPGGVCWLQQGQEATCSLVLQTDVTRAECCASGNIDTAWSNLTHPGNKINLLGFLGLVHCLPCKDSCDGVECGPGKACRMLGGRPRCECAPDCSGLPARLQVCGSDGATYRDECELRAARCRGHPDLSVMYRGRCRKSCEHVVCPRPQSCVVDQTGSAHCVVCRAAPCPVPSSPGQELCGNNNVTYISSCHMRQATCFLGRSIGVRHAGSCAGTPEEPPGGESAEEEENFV

Consider `O=C1O[C@H](c2ccccc2)[C@H](c2ccccc2)N2[C@H]1[C@@H](C(=O)N1CCN(c3ncccn3)CC1)[C@]1(C(=O)Nc3ccc(C#CC4(O)CCCCCC4)cc31)[C@H]2c1ccc(OCCO)cc1`, for which the composite z-score in assay [1] is 1.53; in assay [5] it was 3.79; in assay [7], 1.19; in assay [8], 1.68; in assay [9] it was 1.08; in assay [10] it was 0.471. Further, the composite z-score in [11] was found to be 1.82; in [12] it was 0.695; in assay [13], 0.731; in assay [15] it was 1.45; in [16] it was 1.33; in assay [17], 1.38. For the same compound, the composite z-score came out at 1.21 in [18], 1.42 in [19] and 0.86 in assay [20]. The z-score in assay [2] was 2.89 (inactive); in assay [3], 1.42 (inactive); in assay [4], 5.4 (inactive); in assay [6] it was -0.409 (inactive); in assay [14], -0.604 (inactive).

Regarding `[N-]=[N+]=Nc1ccccc1C[C@]1(C(=O)N2CCOCC2)N=C(c2ccc(OCCCO)cc2)O[C@H]1c1ccccc1`, the composite z-score came to 1.55 in assay [1]; 2.69 in assay [5]; 0.178 in assay [7]; 0.593 in assay [8]; 0.871 in assay [9]; 0.134 in assay [10]. Also, the composite z-score in assay [11] came to 1.11; in assay [12] it was 1.45; in assay [13], 1.03; in [15], 1.16; in [16], 1.29; in [17] it was 0.307. In addition, the composite z-score in assay [18] came out at 1.01; in [19], 1.93; in assay [20], 0.52. Also, the z-score in [2] is 0.491 (inactive); in [3], -8.46 (active); in [4], 1.42 (inactive); in [6], 1.94 (inactive); in [14], -0.963 (inactive).

Turning to `CN1C(=O)C2C=CC(C(O)c3cccc(O)c3)N(Nc3ccccc3)C2C1=O` (stereo not given), the composite z-score in [1] is -0.0187; in assay [5] it was 0.684; in assay [7], 0.0004; in assay [8], 0.215; in assay [9], 0.764; in assay [10], -0.0251. In addition, the composite z-score in assay [11] was 1.15; in assay [12], 0.14; in assay [13] it was 0.285; in assay [15], 0.517; in assay [16] it was -0.236; in assay [17] it was -0.288. The composite z-score was -0.0255 in [18], -0.208 in assay [19] and 0.866 in [20]. The z-score is 0.637 (inactive) in assay [2]; 1.62 (inactive) in [3]; 1.1 (inactive) in assay [4]; -0.509 (inactive) in assay [6]; 1.27 (inactive) in assay [14].

As to `COCCOC(=O)N1C(=O)[C@@]2(c3cc(C#CCCO)ccc31)[C@H](c1ccccc1OCCO)N1[C@H](c3ccccc3)[C@H](c3ccccc3)OC(=O)[C@H]1[C@@H]2C(=O)Nc1nc2ccccc2s1`, the composite z-score in [1] was 1.55; in assay [5], 2.45; in assay [7], -0.0063; in [8], 1.1; in assay [9] it was 1.06; in [10], 0.113. Besides, the composite z-score in [11] was 1.5; in assay [12] it was 0.95; in [13], 0.856; in [15] it was 0.689; in [16], 1.2; in [17], 0.397. The composite z-score was 0.966 in assay [18], 0.635 in [19] and 0.46 in assay [20]. For the same compound, the z-score in assay [2] was 0.97 (inactive); in [3], 1.42 (inactive); in [4] it was 2.76 (inactive); in assay [6], 0.0879 (inactive); in assay [14] it was -0.713 (inactive).

For the compound `CC(CO)N1C(=O)[C@@H]2[C@H]3C(=O)OCC=C[C@H]3OC23C=CCN(C(C)(C)C)C(=O)[C@@H]13` (stereo not given in full), the composite z-score is -0.507 in [1]; -1.25 in assay [5]; -0.103 in assay [7]; -0.429 in assay [8]; -0.0056 in [9]; -0.0656 in assay [10]. For the same compound, the composite z-score in assay [11] is 0.115; in [12], -0.323; in assay [13] it was 0.129; in [15], -0.0566; in assay [16], -0.764; in [17], -1.14. The composite z-score in assay [18] was -0.205; in assay [19], -0.496; in assay [20] it was -0.197. For the same compound, the z-score in assay [2] is -0.0994 (inactive); in assay [3], -0.0932 (inactive); in [4], -0.422 (inactive); in [6], -0.607 (inactive); in assay [14], 0.74 (inactive).

Turning to `CCOC(=O)C[C@H]1[C@H](OC(=O)Cc2ccc3c(c2)OCO3)[C@@H](NC(=O)CC(C)C)c2cc(OCCCO)ccc2N1C(=O)Cc1ccc(OC)cc1`, the composite z-score in [1] is 0.336; in [5] it was 1.09; in assay [7] it was -0.134; in [8], -0.0273; in assay [9], 0.0046; in [10], -0.111. The composite z-score in assay [11] is -0.25; in assay [12], -0.283; in [13], -0.0563; in assay [15], 0.139; in assay [16], 0.0308; in assay [17], -0.0638. Also, the composite z-score was -0.0495 in [18], 0.0009 in assay [19] and 0.26 in assay [20]. The z-score in [2] was -1.88 (inactive); in assay [3], -0.843 (inactive); in assay [4] it was -0.733 (inactive); in assay [6], 1.38 (inactive); in assay [14], -1.86 (inactive).

`CCOC(=O)C[C@H]1[C@H](OC(=O)Cc2ccc3c(c2)OCO3)[C@@H](NC(=O)Cc2ccc(OC)cc2)c2cc(OCCCO)ccc2N1C(=O)c1ccc2ccccc2n1`: the composite z-score is 0.317 in assay [1]; 0.708 in [5]; -0.137 in [7]; 0.14 in [8]; 0.32 in [9]; -0.146 in assay [10]. Further, the composite z-score in assay [11] is 0.0382; in [12], -0.189; in [13], -0.265; in assay [15], 0.355; in assay [16], 0.415; in assay [17], 0.516. Moreover, the results for the composite z-score in assay [18], in [19] and in assay [20] were -0.114, 0.567 and 0.825, respectively. The z-score in assay [2] was -2.05 (inactive); in [3], -1.34 (inactive); in assay [4], 0.758 (inactive); in assay [6], 2.08 (inactive); in assay [14] it was -0.95 (inactive).

Turning to `C=C(/C(=C/C[C@H](OC(C)=O)c1cccc(OCCO)c1)c1cnc2ccccc2c1)C(C)C`, the composite z-score was 0.684 in assay [1]; 1.03 in assay [5]; -0.0888 in [7]; 0.608 in assay [8]; 0.778 in [9]; 0.386 in assay [10]. Further, the composite z-score was -0.96 in [11]; -0.104 in assay [12]; -0.105 in assay [13]; 0.904 in [15]; 0.324 in assay [16]; 0.705 in [17]. Also, the composite z-score turned out to be 1.49 in assay [18], 0.783 in assay [19] and 1.98 in assay [20]. Further, the z-score is 1.9 (inactive) in assay [2]; -0.3 (inactive) in assay [3]; 1.35 (inactive) in assay [4]; 0.172 (inactive) in assay [6]; -0.236 (inactive) in assay [14].

As for `C[C@@H]1ON(c2ccc(C(=O)OC(C)(C)C)cc2)[C@H](c2ccc(O)cc2)[C@H]1C(=O)N1C(=O)OC[C@H]1Cc1ccccc1`, the composite z-score was 1.56 in assay [1]; 1.24 in assay [5]; -0.146 in [7]; 0.525 in assay [8]; 1.12 in assay [9]; -0.0333 in assay [10]. For the same compound, the composite z-score in [11] was 0.632; in [12] it was 0.0187; in assay [13], -0.369; in assay [15] it was 0.663; in [16], 1.06; in assay [17], 0.365. The results for the composite z-score in assay [18], in assay [19] and in assay [20] were 0.431, 0.449 and -0.0851, respectively. Further, the z-score in [2] is 0.465 (inactive); in assay [3], -0.29 (inactive); in assay [4] it was 1.84 (inactive); in [6], -0.63 (inactive); in assay [14], 0.121 (inactive).

Values taken from PubChem BioAssay.
